Laboratory results reported in PubChem BioAssay (NCI).
This is part of a sample that, as a whole, favours compounds with a hit. Of some 83,000 tested, about 20% had one in any assay.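 Each cell line was grown in a 96-well plate and treated with one concentration of compound for 48 hours. Values below 10 were considered active.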

Key:
Assay in all cases: NCI-60 one-dose screen, 48 h (100 = growth as untreated, 0 = no growth, -100 = all killed)
Details in all cases: 10 µM
[1] = test system: DU-145 prostate
[2] = test system: K-562 leukemia
[3] = test system: MALME-3M melanoma
[4] = test system: MDA-MB-231 breast
[5] = test system: RXF 393 renal
[6] = test system: SF-268 CNS
[7] = test system: SF-295 CNS
[8] = test system: SF-539 CNS
[9] = test system: M14 melanoma
[10] = test system: UACC-257 melanoma

Measured: growth

COc1cc(CCN=Cc2ccccc2O)c([N+](=O)[O-])cc1OC
inactive: [1] 113% | [2] 94.9% | [3] 89.5% | [4] 112% | [5] 111% | [6] 100% | [7] 87.4% | [8] 106% | [9] 95.6%

Cc1c(O)cnc2nn(-c3ccccc3)c(=N)n12
inactive: [1] 110% | [2] 101% | [3] 124% | [4] 103% | [5] 111% | [6] 113% | [7] 99.1% | [8] 99.6% | [9] 114%

CCOC(=O)C1=C(Nc2ccc(Br)cc2)C(=O)N(CC)C1
inactive: [1] 107% | [2] 106% | [3] 101% | [4] 81.8% | [5] 92.9% | [6] 96.8% | [7] 87% | [8] 84.9% | [9] 110%

CC(CN1CCCCC1)NC(=O)c1scnc1-c1ccccc1 (configuration not stated)
inactive: [1] 116% | [2] 113% | [3] 106% | [4] 114% | [5] 101% | [6] 115% | [7] 79% | [8] 114% | [9] 101%

CC[N+](C)(CC)CCO
inactive: [1] 112% | [2] 99.6% | [3] 103% | [4] 98.6% | [5] 88.5% | [6] 112% | [7] 99.5% | [8] 108% | [9] 104%

COC(=O)/C=C/C(=O)NC(N)=O
inactive: [1] 105% | [2] 105% | [3] 97.4% | [4] 108% | [5] 95.2% | [6] 104% | [7] 95.2% | [8] 96.8% | [9] 106%

O=[N+]([O-])c1ccc(N=Nc2ccc(O)c3ccccc23)cc1
inactive: [1] 66.9% | [2] 22.1% | [3] 57.8% | [4] 36.8% | [5] 60.1% | [6] 45.9% | [8] 75.4% | [10] 17%

CCOC(=O)c1coc(C(=O)OCC)c1C(=O)OCC
inactive: [1] 116% | [2] 112% | [3] 116% | [4] 107% | [5] 123% | [6] 105% | [7] 102% | [10] 112%

c1ccc(Sc2ccccc2)cc1
inactive: [1] 105% | [2] 112% | [3] 94.4% | [4] 109% | [5] 114% | [6] 97% | [8] 103% | [10] 88.3%

CCOC(=O)C/C(C)=N\O
inactive: [1] 107% | [2] 94.4% | [3] 98.9% | [4] 105% | [5] 113% | [6] 103% | [7] 91.6% | [8] 107% | [9] 101%

NC(=O)c1ccc(N=C(N)N=C(N)N)cc1
inactive: [1] 107% | [2] 97.6% | [3] 93.1% | [4] 106% | [5] 89.6% | [6] 94.7% | [7] 96.8% | [8] 96.8% | [9] 110%

COc1cccc(COC(=O)Nc2ccccc2)c1OC
inactive: [1] 104% | [2] 102% | [3] 105% | [4] 104% | [5] 95.8% | [6] 114% | [7] 88.5% | [8] 107% | [9] 105%

C=CCCCCCCCCCOC(C)=O
inactive: [1] 102% | [2] 93.6% | [3] 93.1% | [4] 97% | [5] 103% | [6] 96.9% | [7] 105% | [8] 105% | [9] 104%

CC(C(=O)O)(C1CCCCC1)C1(O)CCCCC1 (configuration not stated)
inactive: [1] 108% | [2] 102% | [3] 98.9% | [4] 109% | [5] 99.1% | [6] 99.2% | [7] 82.9% | [8] 103% | [9] 104%

O=[N+]([O-])c1ccccc1S(=O)c1ccccc1[N+](=O)[O-]
inactive: [1] 106% | [2] 47.9% | [3] 90.4% | [4] 74% | [5] 111% | [6] 88.1% | [7] 79% | [8] 113% | [9] 95.9%

Cc1ccc(CCCC(=O)O)c(C)c1
inactive: [1] 107% | [2] 97.8% | [3] 105% | [4] 108% | [5] 100% | [6] 104% | [7] 98.5% | [8] 96.5% | [9] 107%

O=C(O)CCCCNC(=O)c1ccccc1
inactive: [1] 110% | [2] 89.3% | [3] 110% | [4] 99.1% | [6] 102% | [7] 95.1% | [8] 99.8% | [10] 107% | [9] 98.8%

Cc1ccncc1C(N)=O
inactive: [1] 106% | [2] 101% | [3] 106% | [4] 116% | [6] 98.2% | [7] 120% | [8] 95.7% | [10] 110% | [9] 103%

COC(=O)/C=C1\Sc2cc(F)ccc2NC1=O
inactive: [1] 126% | [2] 91.2% | [3] 102% | [4] 107% | [6] 110% | [7] 118% | [8] 104% | [10] 91% | [9] 93.3%

Cc1ccc(Cl)cc1N1C(=O)CC(Sc2ccccc2N)C1=O (configuration not stated)
inactive: [1] 123% | [2] 118% | [3] 138% | [4] 108% | [5] 92.5% | [7] 111% | [8] 105% | [10] 88.4% | [9] 118%

CCS(=O)(=O)c1cc(=O)[nH]c(=O)[nH]1
inactive: [1] 109% | [2] 128% | [3] 56.9% | [4] 101% | [6] 105% | [7] 122% | [8] 111% | [10] 44.4% | [9] 87.1%

COc1cccc(O)c1O
inactive: [1] 27% | [2] 78.4% | [3] 67% | [4] 85.5% | [5] 72.7% | [7] 104% | [8] 20.6% | [10] 72.3% | [9] 44.6%

CC(=O)OCCO
inactive: [1] 110% | [2] 103% | [3] 93.5% | [4] 121% | [5] 105% | [6] 106% | [8] 104% | [10] 102% | [9] 105%

C#CC(C(C)C)N(CCO)CCCC (configuration not stated)
inactive: [1] 112% | [2] 102% | [3] 116% | [4] 113% | [5] 100% | [6] 102% | [8] 90.4% | [10] 97.4% | [9] 108%

Nc1nc(N)c2cc(S(=O)(=O)c3cccc(C(F)(F)F)c3)ccc2n1
inactive: [1] 48% | [2] 17.7% | [3] 63.8% | [4] 67.9% | [5] 62.2% | [6] 29.2% | [8] 51.4% | [10] 43.7% | [9] 44.5%

CC(CC(=O)c1ccccc1)c1ccccc1 (configuration not stated)
inactive: [1] 112% | [2] 102% | [3] 93% | [4] 119% | [6] 110% | [7] 95.8% | [8] 105% | [10] 94.1% | [9] 119%

CC(=O)Nc1cccc(NC(C)=O)n1
inactive: [1] 110% | [2] 96.6% | [3] 91.5% | [4] 107% | [6] 100% | [7] 108% | [8] 103% | [10] 102% | [9] 103%

CCC/C=C(/C(C)=O)C(=O)OCC
inactive: [1] 114% | [2] 104% | [3] 118% | [4] 105% | [6] 84.5% | [7] 282% | [8] 117% | [10] 81.2% | [9] 118%

O=P(O)(O)OCC(O)CO (configuration not stated)
inactive: [1] 107% | [2] 113% | [3] 110% | [4] 111% | [5] 107% | [6] 108% | [8] 105% | [10] 102% | [9] 101%

CN(C)/N=C/c1ccccc1O
inactive: [1] 125% | [2] 120% | [3] 109% | [4] 106% | [6] 106% | [7] 112% | [8] 94.6% | [10] 109% | [9] 106%
